Among the data in PMC5700166 are binding signal values, retold here.

Where a chain is given by its changes, count along the chain named.

Experiment in all cases: protein-binding microarray (PBM); PBM: ~300 nM protein, 6 mM HEPES pH 7.8, 80 mM KCl, 0.5 mM EDTA, 0.5 mM EGTA, 6% glycerol, 35 ng/ul poly-dIdC, 1% milk, 1 h, room temperature; Ap Aiptasia and Nv Nematostella (sea anemones) / Co Capsaspora / Aq Amphimedon (sponge) / Dm Drosophila / Hu human; RHD is the Rel homology domain; high values mean tight binding
Holding throughout (settings): dsDNA, one strand shown

The target of one assay is T1, GST-Dm-Relish (Drosophila melanogaster, UniProt Q94527 99-473).
T1 sequence: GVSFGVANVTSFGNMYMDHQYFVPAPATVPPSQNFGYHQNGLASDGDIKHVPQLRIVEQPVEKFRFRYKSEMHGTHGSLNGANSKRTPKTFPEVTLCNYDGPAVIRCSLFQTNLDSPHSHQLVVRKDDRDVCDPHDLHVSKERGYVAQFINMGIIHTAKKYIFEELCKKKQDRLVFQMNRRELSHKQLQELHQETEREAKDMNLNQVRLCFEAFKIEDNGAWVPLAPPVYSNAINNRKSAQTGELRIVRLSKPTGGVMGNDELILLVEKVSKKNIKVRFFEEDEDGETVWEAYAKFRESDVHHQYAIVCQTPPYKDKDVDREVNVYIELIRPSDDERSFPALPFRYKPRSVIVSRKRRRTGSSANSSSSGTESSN

In another assay the target is T2, GST-Aq-NF-kB (Amphimedon queenslandica, UniProt A9Y5G7 2-389).
T2 sequence: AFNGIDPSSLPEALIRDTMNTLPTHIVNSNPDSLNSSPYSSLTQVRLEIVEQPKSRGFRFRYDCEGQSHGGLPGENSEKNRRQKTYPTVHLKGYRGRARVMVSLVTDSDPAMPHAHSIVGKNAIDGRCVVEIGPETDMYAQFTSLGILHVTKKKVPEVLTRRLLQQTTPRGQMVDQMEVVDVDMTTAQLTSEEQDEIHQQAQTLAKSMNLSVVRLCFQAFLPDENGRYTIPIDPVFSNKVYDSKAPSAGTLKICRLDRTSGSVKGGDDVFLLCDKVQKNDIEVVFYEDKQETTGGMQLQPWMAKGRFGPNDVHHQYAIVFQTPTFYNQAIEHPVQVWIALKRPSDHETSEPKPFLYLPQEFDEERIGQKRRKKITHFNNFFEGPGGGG

In assay [1] the target is T3, GST-Nv-NF-kB (Cys allele) (Nematostella vectensis, UniProt E5G601 2-411).
T3 sequence: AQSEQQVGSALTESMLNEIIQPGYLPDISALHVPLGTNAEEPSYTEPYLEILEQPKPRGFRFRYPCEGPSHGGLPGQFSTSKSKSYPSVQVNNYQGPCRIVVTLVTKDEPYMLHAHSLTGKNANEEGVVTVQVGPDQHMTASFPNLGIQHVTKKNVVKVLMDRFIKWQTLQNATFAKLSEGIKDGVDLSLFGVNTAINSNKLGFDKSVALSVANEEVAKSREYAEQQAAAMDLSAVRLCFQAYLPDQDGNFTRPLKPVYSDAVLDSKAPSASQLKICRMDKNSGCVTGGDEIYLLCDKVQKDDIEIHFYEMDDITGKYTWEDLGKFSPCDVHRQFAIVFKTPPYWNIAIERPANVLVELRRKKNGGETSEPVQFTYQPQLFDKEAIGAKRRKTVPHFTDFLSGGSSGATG

The target in a further assay is T4, GST-Co-NF-kB (Capsaspora owczarzaki, UniProt F1ARL5 200-546).
T4 sequence: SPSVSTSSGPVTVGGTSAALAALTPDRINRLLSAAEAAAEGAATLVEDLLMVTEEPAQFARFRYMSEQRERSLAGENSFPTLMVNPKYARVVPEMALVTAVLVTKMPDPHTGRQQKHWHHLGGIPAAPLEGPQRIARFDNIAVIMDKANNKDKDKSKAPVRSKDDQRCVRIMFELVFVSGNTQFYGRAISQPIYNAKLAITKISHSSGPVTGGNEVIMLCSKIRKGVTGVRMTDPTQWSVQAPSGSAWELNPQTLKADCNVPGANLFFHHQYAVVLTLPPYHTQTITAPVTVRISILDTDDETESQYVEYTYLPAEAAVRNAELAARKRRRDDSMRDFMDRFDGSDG

The next assay concerns the target T5, GST-Ap-NF-kB RHD (Exaiptasia pallida (Aiptasia), UniProt A0A913YAJ5 2-422).
T5 sequence: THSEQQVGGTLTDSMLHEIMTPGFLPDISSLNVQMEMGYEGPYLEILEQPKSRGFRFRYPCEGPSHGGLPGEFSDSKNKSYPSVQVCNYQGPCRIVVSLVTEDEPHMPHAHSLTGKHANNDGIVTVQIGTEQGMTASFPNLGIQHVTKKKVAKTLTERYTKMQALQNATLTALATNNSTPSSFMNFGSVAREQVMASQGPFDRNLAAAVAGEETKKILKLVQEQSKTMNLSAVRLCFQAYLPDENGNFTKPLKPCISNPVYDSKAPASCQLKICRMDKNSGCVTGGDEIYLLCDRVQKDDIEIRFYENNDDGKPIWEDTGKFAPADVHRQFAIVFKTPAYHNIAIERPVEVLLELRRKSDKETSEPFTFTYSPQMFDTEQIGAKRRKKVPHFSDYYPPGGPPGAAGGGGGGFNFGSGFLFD

For assay [2], the target named is T6, GST-Nv-NF-kB (Ser allele) (Nematostella vectensis, UniProt A7UNT2 2-411).
T6 sequence: T3 sequence with Q21R, C66S, S207N, E215Q, V217A, E225K, A268E, D399E

Regarding “CCGATTAACATCAGTACTTTCCATGATGTTAATCGGGTCTTGATTCGCTTGACGCTGCTG”, the binding signal with GST-Dm-Relish is 5.35 z-score; in the assay with GST-Aq-NF-kB, 1.95 z-score.

Turning to “CCGATTAACATCAGGAAAAATCCTGATGTTAATCGGGTCTTGATTCGCTTGACGCTGCTG”, the binding signal amounted to 1.66 z-score with GST-Dm-Relish and 1.79 z-score with GST-Aq-NF-kB.

As for “CCGATTAACATCAAAAATTTCCGTGATGTTAATCGGGTCTTGATTCGCTTGACGCTGCTG”, the binding signal with GST-Dm-Relish turned out to be 1.61 z-score; in the assay with GST-Aq-NF-kB, 2.63 z-score.

With “CCGATTAACATCAGGAGTTTCCATGATGTTAATCGGGTCTTGATTCGCTTGACGCTGCTG”, the results for the binding signal with GST-Dm-Relish and in the assay with GST-Aq-NF-kB were 1.28 z-score and 2.43 z-score, respectively.

On to “CCGATTAACATCAAAATTTCCACTGATGTTAATCGGGTCTTGATTCGCTTGACGCTGCTG”, for which the binding signal with GST-Dm-Relish was determined as 1.61 z-score; in the assay with GST-Aq-NF-kB it was 1.15 z-score.

Turning to “CCGATTAACATCAGGAATTTCTATGATGTTAATCGGGTCTTGATTCGCTTGACGCTGCTG”, the binding signal in the assay with GST-Dm-Relish came out at 1.28 z-score; with GST-Aq-NF-kB, 1.23 z-score.

Consider “CCGATTAACATCAAAAAAATTTCTGATGTTAATCGGGTCTTGATTCGCTTGACGCTGCTG”, for which the binding signal with GST-Dm-Relish came to 1.41 z-score; with GST-Aq-NF-kB it was 1.23 z-score.

On to “CCGATTAACATCAGGACTTTCCATGATGTTAATCGGGTCTTGATTCGCTTGACGCTGCTG”, for which the binding signal with GST-Dm-Relish turned out to be 3.27 z-score; in the assay with GST-Aq-NF-kB it was 4.23 z-score.

In the case of “CCGATTAACATCAGGAAACCCACTGATGTTAATCGGGTCTTGATTCGCTTGACGCTGCTG”, the binding signal in the assay with GST-Dm-Relish is 3.86 z-score; with GST-Aq-NF-kB, 1.01 z-score.

Regarding “CCGATTAACATCACGTGCTTTCCTGATGTTAATCGGGTCTTGATTCGCTTGACGCTGCTG”, the figures for the binding signal in the assay with GST-Dm-Relish and with GST-Aq-NF-kB were 2.88 z-score and 1.36 z-score, respectively.

In the case of “CCGATTAACATCAAGGAAAATCCTGATGTTAATCGGGTCTTGATTCGCTTGACGCTGCTG”, the values for the binding signal in the assay with GST-Dm-Relish and in the assay with GST-Aq-NF-kB were 1.5 z-score and 3.1 z-score, respectively.

For the sequence “CCGATTAACATCAGGAATTCCACTGATGTTAATCGGGTCTTGATTCGCTTGACGCTGCTG”, the binding signal stood at 3.07 z-score with GST-Dm-Relish and 1.57 z-score in the assay with GST-Aq-NF-kB.

As for “CCGATTAACATCAATTTGGGAAATGATGTTAATCGGGTCTTGATTCGCTTGACGCTGCTG”, the binding signal in assay [1] worked out at 2.58 z-score; in the assay with GST-Co-NF-kB, 1.92 z-score.

In the case of “CCGATTAACATCAAGATTAGGGATGATGTTAATCGGGTCTTGATTCGCTTGACGCTGCTG”, the binding signal with GST-Ap-NF-kB RHD worked out at 1.31 z-score.

Regarding “CCGATTAACATCAAGGGGGGATATGATGTTAATCGGGTCTTGATTCGCTTGACGCTGCTG”, the binding signal in the assay with GST-Ap-NF-kB RHD stood at 5.79 z-score; in assay [1] it was 4.88 z-score; with GST-Co-NF-kB it was 6.15 z-score; with GST-Dm-Relish, 4.29 z-score.

In the assay with GST-Co-NF-kB, “CCGATTAACATCAACGTGATTTGTGATGTTAATCGGGTCTTGATTCGCTTGACGCTGCTG” came in with a binding signal of 1.11 z-score.

With “CCGATTAACATCACCCCCCCCCATGATGTTAATCGGGTCTTGATTCGCTTGACGCTGCTG”, the binding signal with GST-Ap-NF-kB RHD was determined as 4.92 z-score; in assay [2], 3.7 z-score; with GST-Co-NF-kB it was 7.08 z-score; with GST-Dm-Relish, 5.37 z-score.

As to “CCGATTAACATCACCCCGAACGCTGATGTTAATCGGGTCTTGATTCGCTTGACGCTGCTG”, the binding signal with GST-Ap-NF-kB RHD worked out at 1.59 z-score; in the assay with GST-Co-NF-kB it was 2.02 z-score.

Take “CCGATTAACATCAGCTTGGGAAATGATGTTAATCGGGTCTTGATTCGCTTGACGCTGCTG”: the binding signal amounted to 1.84 z-score in assay [1] and 2.33 z-score in the assay with GST-Co-NF-kB.

Take “CCGATTAACATCACCCGGCGCAGTGATGTTAATCGGGTCTTGATTCGCTTGACGCTGCTG”: the binding signal came to 1.17 z-score with GST-Ap-NF-kB RHD and 2.3 z-score in the assay with GST-Co-NF-kB.

Regarding “CCGATTAACATCACTAGGCGGGATGATGTTAATCGGGTCTTGATTCGCTTGACGCTGCTG”, the binding signal worked out at 1.56 z-score with GST-Ap-NF-kB RHD and 1.92 z-score with GST-Co-NF-kB.

On to “CCGATTAACATCAACCCCAGCTCTGATGTTAATCGGGTCTTGATTCGCTTGACGCTGCTG”, for which the binding signal turned out to be 1.01 z-score with GST-Ap-NF-kB RHD, 1.21 z-score in assay [1], 1.8 z-score with GST-Co-NF-kB and 1.14 z-score with GST-Dm-Relish.

In assay [2], “CCGATTAACATCAGTACCTCGTATGATGTTAATCGGGTCTTGATTCGCTTGACGCTGCTG” came in with a binding signal of 1.04 z-score.

As for “CCGATTAACATCACTAGGTAGTCTGATGTTAATCGGGTCTTGATTCGCTTGACGCTGCTG”, the binding signal in assay [2] came out at 1.04 z-score.

Take “CCGATTAACATCAGTGGTACTTGTGATGTTAATCGGGTCTTGATTCGCTTGACGCTGCTG”: the binding signal was 1.44 z-score in assay [2] and 1.25 z-score in the assay with GST-Dm-Relish.

“CCGATTAACATCAAAGAGGAGTCTGATGTTAATCGGGTCTTGATTCGCTTGACGCTGCTG”: the binding signal in assay [1] was determined as 1.23 z-score.

In turn, “CCGATTAACATCACCCACCGATTTGATGTTAATCGGGTCTTGATTCGCTTGACGCTGCTG” registered a binding signal with GST-Ap-NF-kB RHD of 1.07 z-score.

With “CCGATTAACATCAGGGAGCCGTATGATGTTAATCGGGTCTTGATTCGCTTGACGCTGCTG”, the binding signal in the assay with GST-Ap-NF-kB RHD stood at 1.18 z-score.

For “CCGATTAACATCAACCCCCCCCCTGATGTTAATCGGGTCTTGATTCGCTTGACGCTGCTG”, the binding signal in the assay with GST-Ap-NF-kB RHD came to 5.71 z-score; in assay [2], 4.2 z-score; with GST-Co-NF-kB, 5.49 z-score; with GST-Dm-Relish, 5.26 z-score.
